From PubChem BioAssay
Most compounds without a hit are left out; they make up all but 5.9% or so of the library.
LANA-H2A inh – blocks KSHV LANA binding to histone H2A/H2B; 320,000 compounds, 0.6% hits; Q9QR71; AID 2629; inhibition, % (concentration not given with the values); cell-free LANA-H2A/H2B peptide, fluorescence polarization; in the data active = inhibition mostly above about 10%, no sharp cut-off; inactive = mostly below about 6.7%
ABHD5 PLIN5 PPI – blocks binding of human ABHD5 to perilipin-5. Split G. princeps luciferase complementation, luminescence, 4 h. inhibition, % at 4 µM. 360,000 compounds, 0.78% hits;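 active = inhibition above the mean inhibition across every tested compound plus 3 SD, cut at about 22% in these data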;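 note: 0% = DMSO only wells and the 100% control is not disclosed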
rCAG binder – r(CAG) repeat RNA binding | TO-PRO-1 dye displacement fluorescence | inhibition, % at 3 µM | 370,000 compounds, 1.3% hits | AID 651821;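 active = inhibition above the plate cutoff, the mean of all test compounds on that plate plus 3 SD, cut at about 35% in these data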;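 note: 0% = DMSO alone and 100% = 100 µM mitoxantrone as full dye displacement; higher means more dye released from RNA so lower well fluorescence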
Rtt109 Vps75 – blocks Candida albicans Rtt109/Vps75 acetyltransferase activity; inhibition, % at 34.9 µM; AID 540336; purified Rtt109/Vps75, ThioGlo CoA-SH fluorescence, 4 h; 330,000 compounds, 0.16% hits; Q5AAJ8;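 active = inhibition of at least 50% in every replicate; inconclusive = best replicate reaches 50% inhibition but some replicates fall short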
ALR H2O2 inh – human ALR oxidase inhibition via reduced H2O2; P55789; purified ALR, DTT oxidation, H2O2 HRP-luminol luminescence; inhibition, % (test concentration not listed); 290,000 compounds, 3.8% hits;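 active = mean replicate inhibition above about 79%, with every replicate also reaching it, limit read from the data; inconclusive = only one of the two criteria met; inactive = mean below limit and not every replicate reaching it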
Target sequence (P55789 whole entry, looked up): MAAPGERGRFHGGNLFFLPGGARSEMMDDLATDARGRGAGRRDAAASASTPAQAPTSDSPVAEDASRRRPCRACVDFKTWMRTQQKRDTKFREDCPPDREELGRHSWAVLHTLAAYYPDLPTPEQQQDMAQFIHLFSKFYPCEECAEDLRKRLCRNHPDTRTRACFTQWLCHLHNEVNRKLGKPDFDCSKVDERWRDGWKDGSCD
PRMT1 inh – inhibitors of human PRMT1 | Q99873 | 370,000 compounds, 1.3% hits | AID 652257 | recombinant PRMT1, activity-based probe fluorescence polarization | inhibition, % at 2.79 µM;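 active = inhibition above about 21% made by adding two undisclosed values, limit read from the data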
ABHD5 PLIN5 conf – confirmation of human ABHD5-PLIN5 interaction inhibitors | shares compounds with ABHD5 PLIN5 PPI | biochemical ABHD5-PLIN5 interaction, luminescence | inhibition, % at 4 µM | 2,200 compounds, 67% hits; in the data active = inhibition above about 23%;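 note: 0% = DMSO vehicle wells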
HNF4 counter – counter-screen for ABHD5-PLIN5 inhibitors: HNF4 split-luciferase | 2,200 compounds, 77% hits | inhibition, % at 4 µM | shares compounds with ABHD5 PLIN5 PPI | HNF4 dimerization, luminescence, biochemical;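 active = mean inhibition across replicate wells exceeding the computed hit threshold, cut at about 13% in these data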;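 note: light from luciferase halves that rejoin when HNF4 fusion proteins dimerize; 0% = DMSO only wells and the 100% control is not given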
Target sequence (P41235 whole entry, looked up, the tested form may be a part): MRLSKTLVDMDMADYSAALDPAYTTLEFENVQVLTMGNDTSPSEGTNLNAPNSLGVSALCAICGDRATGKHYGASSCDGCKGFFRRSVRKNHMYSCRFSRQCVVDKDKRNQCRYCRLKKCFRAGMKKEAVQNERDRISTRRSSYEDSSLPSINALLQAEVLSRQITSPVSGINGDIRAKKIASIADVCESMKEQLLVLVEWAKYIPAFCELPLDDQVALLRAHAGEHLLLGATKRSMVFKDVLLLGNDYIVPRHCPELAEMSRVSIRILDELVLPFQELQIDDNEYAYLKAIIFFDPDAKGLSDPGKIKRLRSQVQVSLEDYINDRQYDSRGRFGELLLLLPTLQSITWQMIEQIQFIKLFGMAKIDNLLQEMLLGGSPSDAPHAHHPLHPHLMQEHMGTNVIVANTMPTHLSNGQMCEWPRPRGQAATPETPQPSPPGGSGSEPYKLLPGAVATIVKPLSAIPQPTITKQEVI
rCAG binder conf – r(CAG) RNA repeat binding, confirmation; shares compounds with rCAG binder; TO-PRO-1 dye displacement fluorescence; inhibition, % at 3 µM; 4,300 compounds, 70% hits; AID 652065;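 active = inhibition above a per-plate cutoff, the mean inhibition of sample wells plus 3 SD, cut at about 35% in these data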;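 note: loss of TO-PRO-1 fluorescence as compound displaces dye from 1x1 AA loop RNA; 0% = DMSO only wells and 100% = 100 µM mitoxantrone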
dCAG dye counter – counter-screen for rCAG RNA binders: DNA CAG dye complex inhibitors | shares compounds with rCAG binder | AID 652068 | 4,300 compounds, 94% hits | inhibition, % at 3 µM | d(CAG) DNA oligo TO-PRO-1 dye displacement, fluorescence;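 active = inhibition above its plate's cutoff, the mean test-well inhibition plus 3 SD, cut at about 4.8% in these data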;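 note: 0% = DNA dye mix with DMSO and 100% = 100 µM mitoxantrone; hits displace the dye from DNA and so lower well fluorescence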
PRMT1 confirm – PRMT1 (human) inhibition, FP confirmation | recombinant His-PRMT1, activity-based probe fluorescence polarization | inhibition, % at 2.79 µM | shares compounds with PRMT1 inh | 3,300 compounds, 42% hits | AID 687036;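 active = mean inhibition across replicates above the hit cutoff derived for the earlier primary screen, cut at about 22% in these data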
Starred values were filed as active, the others as inactive; ? = inconclusive; / = not tested or not shown.

SMILES	LANA-H2A inh	ABHD5 PLIN5 PPI	rCAG binder	Rtt109 Vps75	ALR H2O2 inh	PRMT1 inh	ABHD5 PLIN5 conf	HNF4 counter	PRMT1 confirm	others
CC(C)C(NS(=O)(=O)c1ccccc1)C(=O)N1CCN(C(=O)c2ccco2)CC1 (stereo not drawn)	0	-11	-4	-4	-6	0	/	/	/
COc1ccc(N/C=C\C(=O)c2ccc(C)cc2)cc1OC	2	2	14	-5	-38	0	/	/	/
CCCC(=O)Nc1ccc(NC(=O)c2ccco2)cn1	6	-3	-22	4	-4	1	/	/	/
CCOC(=O)CSc1nnc(NCC(=O)OC(C)C)c(=O)[nH]1	1	27*	-2	2	97*	54*	48*	98*	67*
Cn1ccnc1Sc1cc(NCCCO)c([N+](=O)[O-])c2nonc12	-5	26*	-2	?	65	42*	29*	95*	26*
COc1ccc(-c2nc(-c3cccnc3)no2)cc1OC	5	7	0	-11	1	-1	/	/	/
COC(=O)c1ccc2nc(-c3ccco3)c(Cc3cccc(F)c3)n2c1	/	57*	20	/	/	43*	48*	83*	36*
COC(=O)C1=C(C)N(Cc2ccccc2C(F)(F)F)C(=NCc2ccc(OC)cc2)NC1c1ccc(Cl)cc1 (stereo not drawn)	/	/	8	/	/	-1	/	/	/
O=C(NCc1ccco1)c1cc2nc(-c3cccs3)cc(C(F)(F)F)n2n1	2	23*	6	-13	-7	34*	13	16*	2
Cc1cc(NS(=O)(=O)c2ccc(NC(=O)/C=C/c3ccc(C)o3)cc2)nc(C)n1	-1	29*	23	2	16	55*	51*	60*	54*
Cc1ccccc1CS(=O)(=O)c1nnc([C@H](CC(C)C)NC(=O)OC(C)(C)C)o1	-4	45*	-5	2	64	27*	69*	90*	15
COc1ccc(CCN(Cc2cccs2)S(=O)(=O)c2ccccc2)cc1OC	/	/	0	/	/	-3	/	/	/
COc1ccc(OC)c(N=C2C(=O)Nc3ccccc32)c1	4	-6	-1	4	?	2	/	/	/
CC(=O)c1cccc(S(=O)(=O)N2CCC(C(=O)O)(c3ccccc3)CC2)c1	11	1	6	-3	/	1	/	/	/
CCOc1cccc(-c2nnc(SCC(=O)Nc3ccc4c(c3)OCO4)n2N)c1	/	/	2	/	/	3	/	/	/
N#Cc1cccc(NC(=O)CSc2n[nH]c(=O)[nH]c2=O)c1	-6	1	2	-4	-3	4	/	/	/
CC(=O)N(c1ccc2oc(=O)sc2c1)S(=O)(=O)c1ccc(C(=O)O)cc1	9	25*	28	4	/	91*	-42	82*	80*
Cc1ccc(-c2cc(C(=O)Nc3ccccc3C(N)=O)c3ccccc3n2)o1	-3	43*	22	/	-4	65*	28*	28*	28*
N#CC1=C(N)NC(=S)C(C(N)=O)C1c1ccccc1F (stereo not drawn)	0	38*	1	22	84*	64*	-11	84*	34*
COc1cccc(NC(=O)c2nc(S(C)(=O)=O)ncc2Cl)c1	4	53*	-1	?	/	40*	77*	102*	14
CC1=C(C)CS(=O)N(S(=O)(=O)c2ccc(Cl)cc2)C1 (stereo not drawn)	-1	80*	2	15	99*	34*	93*	109*	43*
Nn1c(Cc2cccc3ccccc23)nnc1SCc1ccccc1	0	0	-2	3	-4	1	/	/	/
CCCCn1nnnc1C(c1ccccc1)N1CCN(c2ccc(C(F)(F)F)cc2[N+](=O)[O-])CC1 (stereo not drawn)	/	-16	8	/	/	-4	/	/	/
CN(C(=O)c1ccccc1OCC(=O)Nc1ccc(Br)cc1)c1ccccc1	/	/	1	/	/	1	/	/	/
O=C(CSc1nnc(COc2ccccc2)n1Cc1ccco1)NCc1ccco1	-6	37*	15	/	45	29*	44*	54*	13
SMILES	LANA-H2A inh	ABHD5 PLIN5 PPI	rCAG binder	Rtt109 Vps75	ALR H2O2 inh	PRMT1 inh	ABHD5 PLIN5 conf	HNF4 counter	PRMT1 confirm	others
CS(=O)(=O)c1ccc2nc(NC(=O)Nc3ccc(Cl)c(Cl)c3)sc2c1	0	4	24	2	11	-1	/	/	/
CCCNC(=O)Cn1sc2nc(C)cc(C)c2c1=O	0	45*	-1	113*	19	93*	30*	107*	94*
Cc1ccc(/C=C/C(=O)N2CC(C)CC(C)C2)o1 (stereo not drawn)	-2	28*	3	-3	15	40*	23*	36*	19
O=C1NC[C@H](CCCCN2C[C@H](Cc3ccccc3)N(CCc3ccc(O)cc3)C(=O)C2=O)N(CCC2CCCCC2)C1=O	/	-2	4	/	/	0	/	/	/
N#CC1=C(N)NC(=S)C(C(N)=O)C1c1ccc(Cl)cc1Cl (stereo not drawn)	-2	57*	1	0	24	72*	13	101*	34*
Cc1cc(C)cc(N2C(=O)C=CC2=O)c1	/	35*	6	1	/	80*	29*	89*	96*
Clc1cccc(Cc2c(-c3ccco3)nc3ccc(Cl)cn23)c1	/	71*	26	/	/	47*	86*	102*	17
O=S(=O)(c1ccc2nc(-c3ccco3)c(-c3ccco3)nc2c1)N1CCOCC1	-2	26*	69*	1	-17	52*	78*	62*	69*
Cc1cc(Br)cn2c(Cc3cccc(Cl)c3)c(-c3ccco3)nc12	/	28*	42*	/	/	44*	28*	40*	18	rCAG binder conf=18;dCAG dye counter=5.2*
CCOC(=O)C1CCN(C(=O)C(C)(C)NC(=O)Nc2ccc(N(C)C)cc2)CC1	/	/	/	/	/	6	/	/	/
